BH1578 lux ind: inducers of Vibrio cholerae quorum light production without autoinducers, primary screen, BH1578 luxS cqsA deficient, single point | V. cholerae BH1578 lux reporter, luminescence, 6 h | activation, % at 18.7 µM | 350,000 compounds, 0.16% hits | AID 588436, 2011; in the data active = activation mostly above about 9.7%, no sharp cut-off; inconclusive = no clear call, values can overlap the other calls; inactive = mostly below about 3.7%
MazEF act: activators of E. coli MazEF toxin-antitoxin RNase, primary screen, biochemical, fluorescence, uHTS; FAM/BHQ RNA-DNA oligo cleavage fluorescence, 5 h; activation, % at 20 µM; 350,000 compounds, 0.32% hits; AID 504720, 2011; in the data active = activation above about 50%
Autofluor counter: flagged as autofluorescent in microsphere protease counterscreen; compound autofluorescence counterscreen, microsphere flow cytometry; active compounds read high; fluorescence intensity (test concentration not listed); 360,000 compounds, 3.1% hits; AID 624483; in the data active = fluorescence intensity above about 16000; inconclusive = no clear call, values can overlap the other calls
BoNT-A LC inh2: BoNT/A light chain protease inhibitors, primary screen, biochemical, flow cytometry, MLPCN library. Botulinum neurotoxin type A light chain protease (Clostridium botulinum A str. ATCC 3502). multiplex microsphere protease substrate cleavage. inhibition, % at 10 µM. 360,000 compounds, 0.17% hits
Anthrax LF prot: Bacillus anthracis LF protease inhibitors, primary screen, biochemical, multiplex microsphere, MLPCN library. multiplex microsphere protease cleavage assay. inhibition, % at 10 µM. 360,000 compounds, 0.12% hits. AID 588501, 2011
Target sequence (P15917 whole entry, looked up): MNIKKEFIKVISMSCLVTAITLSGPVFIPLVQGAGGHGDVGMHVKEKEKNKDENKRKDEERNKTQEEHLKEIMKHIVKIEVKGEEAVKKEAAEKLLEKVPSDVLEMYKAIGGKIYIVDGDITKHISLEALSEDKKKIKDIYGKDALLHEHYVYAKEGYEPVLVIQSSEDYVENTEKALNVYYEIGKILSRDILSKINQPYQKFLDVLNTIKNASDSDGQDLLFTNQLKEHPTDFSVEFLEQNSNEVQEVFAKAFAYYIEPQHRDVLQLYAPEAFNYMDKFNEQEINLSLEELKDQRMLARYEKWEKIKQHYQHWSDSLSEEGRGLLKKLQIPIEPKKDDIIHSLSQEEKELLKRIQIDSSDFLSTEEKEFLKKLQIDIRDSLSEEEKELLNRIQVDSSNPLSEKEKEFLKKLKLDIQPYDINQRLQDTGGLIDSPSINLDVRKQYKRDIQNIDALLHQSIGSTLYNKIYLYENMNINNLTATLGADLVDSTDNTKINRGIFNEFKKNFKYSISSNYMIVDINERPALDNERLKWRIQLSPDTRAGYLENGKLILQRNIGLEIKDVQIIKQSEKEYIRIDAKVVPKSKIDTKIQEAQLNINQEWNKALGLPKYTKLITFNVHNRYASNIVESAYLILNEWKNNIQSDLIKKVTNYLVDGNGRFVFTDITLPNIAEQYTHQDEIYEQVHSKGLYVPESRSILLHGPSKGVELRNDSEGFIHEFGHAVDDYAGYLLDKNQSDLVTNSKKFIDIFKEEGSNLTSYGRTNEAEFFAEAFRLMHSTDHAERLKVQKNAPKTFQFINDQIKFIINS
BoNT F protease: BoNT/F light chain protease inhibitors, primary screen, biochemical, flow cytometry, MLPCN library. Botulinum neurotoxin type F light chain protease (Clostridium botulinum). AID 588497, 2011. inhibition, % at 10 µM. 360,000 compounds, 0.22% hits. Multiplex microsphere protease cleavage assay; in the data active = inhibition above about 35%, passing the limit was not always enough; inconclusive = no clear call, values can overlap the other calls
BoNT-A LC CP1: BoNT/A light chain protease inhibitors, confirmation, biochemical, flow cytometry, cherry pick 1 | shares compounds with BoNT F protease | multiplex microsphere protease assay | inhibition, % at 10 µM | 720 compounds, 3% hits; in the data active = inhibition above about 32%
BoNTF LC inh 1: BoNT/F light chain protease inhibitors, confirmation, biochemical, flow cytometry, cherry pick 1; AID 602140, 2011; multiplex microsphere protease cleavage assay; 720 tested, under 10 active; shares compounds with BoNT F protease; inhibition, % at 10 µM; call rule not given here
LF protease CP1: Bacillus anthracis LF protease inhibitors, confirmation, biochemical, multiplex microsphere, cherry pick 1; shares compounds with BoNT F protease; multiplex microsphere protease cleavage assay; inhibition, % at 10 µM; 720 tested, under 10 active; call rule not given here
Hits are given with their value; 0 = inactive; ? = inconclusive; - = no result shown. Only some compounds are listed: those with a hit (about 3.9% of all), similar ones and a draw of the others. Cut-off read from the data, not from the text of the source, unless noted: active = inhibition above about 30%; inconclusive = no clear call, values can overlap the other calls; inactive = below that.

SMILES | BH1578 lux ind | MazEF act | Autofluor counter | BoNT-A LC inh2 | Anthrax LF prot | BoNT F protease | BoNT-A LC CP1 | BoNTF LC inh 1 | LF protease CP1
COC(=O)c1ccc(COc2ccc(-c3nn[nH]n3)cc2)cc1 | 0 | 0 | 0 | 48.8 | 0 | 47.3 | 0 | 0 | 0
CCC(=NC1CC1)c1c(O)n(C2CCCCC2)c(=O)[nH]c1=O | 0 | 0 | 0 | 0 | 0 | 0 | - | - | -
CCSc1nnc(-c2sc3nnc(-c4ccccc4)c(-c4ccccc4)c3c2N)o1 | - | 0 | 0 | 80 | 56 | 52 | 86 | 0 | 40
CCc1noc(C)c1C(=O)N(C)CC(=O)Nc1cccc(OC)c1 | 0 | 0 | 0 | 0 | 0 | 0 | - | - | -
Oc1ccc(Br)cc1C=Nc1ccc2c3c(cccc13)CC2 | 0 | 0 | 0 | 33.3 | 0 | 0 | 0 | 0 | 0
Cc1ccccc1OC1(C)CCN(Cc2ccc(-c3ccccn3)cc2)C1 (centres undefined) | 0 | - | 0 | 0 | 0 | 0 | - | - | -
CCOc1ccc(NC(=S)Nc2cccc3cnccc23)cc1 | 0 | 0 | 0 | 0 | 0 | 0 | - | - | -
CC(=O)c1cnn(-c2c(Cl)cc(Cl)cc2Cl)c1C | 0 | 0 | 0 | 0 | 0 | 38.3 | 0 | 0 | 0
O=C(Nc1nc2ccccc2s1)c1cccc(S(=O)(=O)N2CCc3ccccc32)c1 | 0 | 0 | 0 | 0 | 0 | 0 | - | - | -
O=C(CCCOc1cccc(Br)c1)NCCOc1ccccc1 | 0 | 0 | 0 | 0 | 0 | 0 | - | - | -
Cc1cc(C)cc(N2C(=O)NC(=O)/C(=C\c3cccn3-c3ccccc3)C2=O)c1 | 0 | 0 | 0 | 0 | 31.0 | 67.5 | 0 | 0 | 0
O=[N+]([O-])c1ccc(N2N=C(c3ccco3)CC2c2ccccc2)cc1 (centres undefined) | 0 | 0 | 0 | 32 | 0 | 0 | 0 | 0 | 0
O=[N+]([O-])c1ccc(C2=NN(CCO)C(=Nc3ccc(OC(F)(F)F)cc3)SC2)cc1 | 0 | 0 | 0 | ? | 0 | ? | - | - | -
O=C(c1ccc(Cl)cc1)N1CCC2(CC1)OCCO2 | 0 | 0 | 0 | 0 | 0 | 0 | - | - | -
N#CC1(NC(=O)COC(=O)c2nc(Cl)c(Cl)c(N)c2Cl)CCCCC1 | 0 | 0 | ? | 0 | 0 | 0 | - | - | -
COc1ccc(-c2nnc(OC)c3ccccc23)cc1 | 0 | 0 | 0 | 0 | 0 | 37.4 | 0 | 0 | 0
O=C(Nc1ccccc1O)c1cccc(S(=O)(=O)Nc2ccccc2O)c1 | 0 | 0 | 0 | 0 | 0 | 0 | 0 | 0 | 0
CC(C)CCn1c(=O)c2sccc2n2c(CCCC(=O)N3CCN(c4ccccn4)CC3)nnc12 | 0 | 0 | 0 | 0 | 0 | 0 | - | - | -
COc1ccc(C(=O)c2ccc(CC(=O)O)s2)cc1 | 0 | 0 | 0 | 0 | 0 | 0 | - | - | -
NC(=O)Cn1nc(-c2ccccc2)nc1-c1ccccc1 | 0 | 0 | 0 | 0 | 31 | ? | 0 | 0 | 0
Oc1[nH]c(N=C2N=c3ccccc3=N2)c2ccccc12 | 0 | 56 | 0 | 0 | 0 | 111 | 0 | 32 | 0
Fc1cccc(NCc2cn3ccccc3n2)c1 | 0 | 0 | 0 | 0 | 0 | 0 | - | - | -
Cc1cc(C(=O)N2CCC3(CC2)OCCO3)no1 | 0 | 0 | 0 | 0 | 0 | 0 | - | - | -
CCCc1cc(=O)oc2cc(C)cc(OCC(=O)N3CCC(C(N)=O)CC3)c12 | 0 | 0 | 0 | 0 | 0 | 0 | - | - | -
CC(=O)c1ccc(-c2ccc(C(=O)NC3CC(C)(C)NC(C)(C)C3)o2)cc1 | 0 | 0 | ? | 0 | 0 | 36 | 0 | 0 | 0
SMILES | BH1578 lux ind | MazEF act | Autofluor counter | BoNT-A LC inh2 | Anthrax LF prot | BoNT F protease | BoNT-A LC CP1 | BoNTF LC inh 1 | LF protease CP1
COc1ccc(C(=O)NCCn2ccc3ccccc32)cc1 | 0 | 0 | 0 | 53.0 | 36.5 | 0 | 0 | 0 | 0
CCOC(=O)CCCCC(=O)c1[nH]c(=O)[nH]c1CN1CCOCC1 | 0 | 0 | 0 | 0 | 0 | 58.8 | 0 | 0 | 0
CN(Cc1ccc(Cl)cc1Cl)C(=O)c1cc(=O)c2ccccc2o1 | 0 | 0 | 0 | 0 | 0 | 0 | - | - | -
Cc1ccc(OCCNC(=O)c2ccc(C)cc2)cc1 | 0 | 0 | 0 | 0 | 0 | 0 | - | - | -
CCOC(=O)[C@]12CCC=C1N(Cc1cccc3ccccc13)C(=O)[C@H](CC(=O)N1CCN(C(=O)c3ccco3)CC1)C2 | - | - | 0 | 0 | 0 | 0 | - | - | -
CC(=O)Nc1ccc(CN(C)c2c(C)nc3ccc(C(=O)N(C)Cc4ccco4)cn23)cc1 | 0 | - | 0 | 0 | 0 | 0 | - | - | -
Oc1ccc(Cl)cc1C=Nc1ccccc1Br | 0 | 0 | 0 | 0 | 0 | 0 | - | - | -
COc1ccc(CN2CCN(CC3CC3)CC2CCO)c(C)c1C (centres undefined) | 0 | 0 | 0 | 0 | 43 | 0 | 0 | 0 | 0
Cc1ccccc1NC(=S)NNC(=O)c1ccco1 | 0 | 0 | 0 | 0 | 0 | 0 | - | - | -
O=C(Nc1ccccc1C(=O)O)c1cc(S(=O)(=O)Nc2cccc(F)c2)ccc1Cl | 0 | 0 | 0 | 0 | 0 | ? | 0 | 0 | 0
CCc1ccc(-c2cc(C(F)(F)F)n3nc(C(=O)Nc4cnn(Cc5ccccc5C)c4)cc3n2)s1 | 0 | 0 | 0 | 0 | 0 | 0 | 0 | 0 | 0
C[C@@H]1CC2=C(C(=O)OC(C)(C)O2)[C@H](c2ccc(Cl)cc2)O1 | - | - | 0 | 0 | 0 | 0 | - | - | -
CCNC(=O)CC1C(=O)N(c2ccc(C)cc2)C(=O)N1CCOC (centres undefined) | 0 | 0 | 0 | 0 | 0 | 35.5 | 0 | 0 | 0
O=C(NC1CCCCCC1)c1cc(S(=O)(=O)N2CCC3(CC2)OCCO3)ccc1F | 0 | 0 | 0 | 0 | 0 | 0 | - | - | -
CCc1ccc(-c2cc(C(F)(F)F)n3nc(C(=O)Nc4c(C)nn(Cc5ccccc5Cl)c4C)cc3n2)s1 | 0 | 0 | 21126 | ? | 0 | 0 | 0 | 0 | 0
COc1cc(C(=O)OCC(=O)c2ccccc2)cc2c1OCCO2 | 0 | 0 | 0 | 0 | 0 | 0 | - | - | -
CCc1cccc(NC(=O)COC(=O)CSc2ccc(C)cc2)c1 | 0 | 0 | 0 | 0 | 0 | 0 | - | - | -
COc1ccc(OCC(=O)N(Cc2sccc2C)C2CCS(=O)(=O)C2)cc1 (centres undefined) | 0 | 0 | 0 | 0 | 0 | 0 | - | - | -
CCCN1CCC(C)(C(=O)Nc2cccc(OC(C)C)c2)C1 (centres undefined) | 0 | - | 0 | 0 | 0 | 0 | - | - | -
COc1ccc(C(CC(=O)Nc2cc(C)ccn2)N2Cc3ccccc3C2=O)cc1 (centres undefined) | 0 | 0 | 0 | 0 | 0 | 109.9 | 0 | 0 | 0
CC(C)(C)C1CCc2onc(C(=O)Nc3cccnc3)c2C1 (centres undefined) | 0 | 0 | 0 | 0 | 0 | 0 | - | - | -
CCn1cc(S(=O)(=O)NC(C)c2cc(OC)ccc2OC)cn1 (centres undefined) | 0 | 0 | 0 | 0 | 0 | 0 | - | - | -
NNC(=O)c1n[nH]c2c1CC(C1CCCCC1)CC2 (centres undefined) | 0 | 0 | 0 | 0 | 0 | 0 | - | - | -
Cc1cccc(NS(=O)(=O)c2ccc(OCC(=O)N3CCCC3)cc2)c1 | 0 | 0 | ? | 0 | 0 | 0 | - | - | -
